Hits are enriched below; roughly 3.1% of the tested compounds scored in any of these assays.
ELG1 repair inh: inhibitors of ELG1-dependent DNA repair in HEK293T cells | HEK293T ELG1-luciferase reporter, luminescence, 16 h; DNA damage induced by 5-fluorouridine | Potency, µM (highest dose often 46.1 µM), without a hit: at the top dose activity change, negative = inhibition, usual class: inhibitors | 2.3% of 330,000 active | AID 504467; also: potency is read from the fitted curve at half-maximal effect; % is scaled to controls: 0 for no effect and ±100 for the full control effect; nearly all actives have a fitted effect of over 55% in size
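5-Fluorouridine DNA damage + compound/DMSO, 2,000 cells/well, 16 h, 37 °C/5% CO2. ONE-Glo, 30 min RT, luminescence. Readout = decrease in reporter signal.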
IL2 activator: activators of IL-2; IL-2 activation reporter assay, cell-based qHTS; stimulated with anti-CD3/CD4/CD28 beads; in transgenic mouse T cells; activation, % (series mostly up to about 46 µM); 0.065% of 360,000 active; AID 652025; in the data active = activation above about 50%; inconclusive = mostly about 30% to 49%; also: 0% is about no effect
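Readout: EGFP and DsRed signals by fluorescent plate cytometry. Unstimulated transgenic mouse T cells received compound 60 min before antibody-bead stimulation, then incubated 18 h at 37 degrees C.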
Nrf2 activator: activators of Nrf2 (ARE) signaling. Potency, µM (highest dose often 46.1 µM), without a hit: top-dose activation, hits mostly activators. 0.31% of 410,000 active. AREc32 ARE-luciferase reporter (MCF7-derived line), luminescence, 24 h. AID 624171; also: potency is read from the fitted curve at half-maximal effect; % of control where 0% means no effect; nearly all actives have a fitted effect of over 65% in size
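Nrf2 activation is followed as ARE-luciferase induction in the AREc32 line after one day of compound treatment; luminescence is read with Steady-Glo.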
BRCA1 expr up: BRCA1 expression activation | MCF7-BRCA1-FFLuc reporter, luminescence, 48 h; response scale: scaled: vehicle 0%, 10 µM genistein 100% | Potency, µM (doses to about 46.1 µM), without a hit: top-dose activation, usual class: activators | 1.1% of 380,000 active | AID 624202; also: potency is read from the fitted curve at half-maximal effect; nearly all actives have a fitted effect of over 80% in size
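Quantitative HTS in MCF7 cells stably reporting BRCA1 expression via firefly luciferase. Compound treatment lasts 48 h at 37 °C in phenol-red free MEM. Activation is expressed relative to genistein at 10 microM and DMSO.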
Active calls of the source: *; ? = inconclusive; . = not tested or not shown; [ ] = dose if it differs, or a comment. Unless noted, calls follow the shape of the dose curve; as a rule, active = well fitted curve in the direction sought with a large enough effect; inconclusive = small, poorly fitted or top-dose-only effect, or another doubt; inactive = no such curve, though single readings can be large; an effect the other way counts as inactive or inconclusive.

SMILES | ELG1 repair inh | IL2 activator | Nrf2 activator | BRCA1 expr up
C=CCN(c1ccccc1)S(=O)(=O)c1cccc(C(=O)Nc2ccncc2)c1 | ? | -1 | 5% | -43%
COc1ccc(/C=C/C(=O)Nc2cccc(S(=O)(=O)N3CCOCC3)c2)cc1OC | 21µM* | -1 | 5% | -12%
Cc1ccccc1S(=O)(=O)Cc1ccc(C(=O)N2CCN(c3cccc(Cl)c3)CC2)o1 | . | . | 0% | .
COC(=O)c1[nH]c2cc(C)ccc2c1NC(=O)CN1CCN(c2ccccc2OC)CC1 | 21µM* | 2 | 4% | -68%
CCc1ccccc1NC(=S)/N=C(\N)Nc1nc(C)c2cc(C)ccc2n1 | 21µM* | -5 | 7% | -58%
CCCCn1nnnc1C(c1cccc2ccccc12)N1CCN(C/C=C/c2ccccc2)CC1 (centres undefined) | . | -1 | 0% | -15%
CCn1c(-c2cc(-c3ccccc3OC)nc3ccccc23)n[nH]c1=S | 16µM* | 0 | -1% | -5%
COc1ccc(-c2cn3cc(C)ccc3n2)cc1OC | ? | -1 | -1% | -11%
COc1ccc(OC)c(Nc2cc(C)nc3ccccc23)c1 | 21µM* | -3 | 0% | -81%
Cn1c(SCC(=O)N2CCN(c3ccccc3)CC2)nnc1-c1ccncc1 | -2% | 4 | -1% | 1%
Cc1nc(SCc2ccccc2)c2ccsc2n1 | ? | -4 | ? | 1%
CC1CCCN(c2ncnc3c2nnn3C)C1 (centres undefined) | . | . | 0% | .
COc1ccccc1NC(=O)CSc1oc(-c2cccs2)nc1S(=O)(=O)c1ccccc1 | . | . | 6% | .
COc1cc2c(NC3CCN(C)CC3)nc(N3CCCN(C)CC3)nc2cc1OCc1ccccc1 | . | . | . | -59%
COc1ccc(OC)c(CN2C(=O)c3ccccc3C2c2nnnn2C2CCCC2)c1 (centres undefined) | . | 0 | 0% | 4%
CCN(C(=O)Cn1nnc2sc3c(c2c1=O)CCC(C(C)(C)C)C3)c1cccc(C)c1 (centres undefined) | . | . | -1% | .
Nc1nnnn1/N=C\c1ccc(Cl)c([N+](=O)[O-])c1 | ? | 1 | 22% | 1%
COc1ccc(N2CC(NC(=O)C3CC3)CC2=O)cc1OC (centres undefined) | . | . | -1% | 6%
O=C(Cc1ccc(-n2c(=O)c3ccccc3n(Cc3ccc(F)cc3)c2=O)cc1)NCC1CCCO1 (centres undefined) | 10µM* | -1 | 0% | -23%
COc1cc(-c2nnc(CSc3nnc(Nc4ccc(Oc5ccccc5)cc4)s3)o2)cc(OC)c1OC | 7.3µM* | 4 | 4% | 11%
CC1=CC(C)C2(COC(c3ccc[n+](C)c3)OC2)C(C)C1 (centres undefined) | 6.5µM* | 8 | 1% | -45%
COc1cc2c(cc1OC)C(C)N(C(=O)Nc1cc(C)cc(C)c1)CC2 (centres undefined) | ? | 0 | -1% | -49%
Cc1cccc(N2CCN(C(=O)CCn3c(=O)[nH]c4ccccc4c3=O)CC2)c1C | 9.2µM* | 0 | 0% | -34%
COc1ccc(OCC(=O)Nc2ccc3c(c2)nc(CCN2CCN(c4ccccn4)CC2)n3C)cc1 | . | -3 | 4% | -39%
CSC1=C(C#N)C(c2ccc(Cl)cc2)C2=C(CC(C)(C)CC2=O)N1 (centres undefined) | 18µM* | 0 | 0% | -39%
SMILES | ELG1 repair inh | IL2 activator | Nrf2 activator | BRCA1 expr up
Cc1nn(-c2cc(C(F)(F)F)ccc2Cl)c2nc(C(Cl)(Cl)Cl)[nH]c(=O)c12 | 21µM* | -1 | -1% | -53%
COc1ccc(NC(=O)c2cc(Cl)ccc2Cl)c([N+](=O)[O-])c1 | 0% | -2 | 2% | -21%
CC(=O)Nc1ccc(S(=O)(=O)N2CCN(Cc3ccccn3)CC2)cc1 | -1% | -2 | 0% | 5%
c1ccc(Nc2nc(NCc3ccco3)c3ccccc3n2)cc1 | 9.2µM* | -1 | 1% | -61%
CCOc1ccc(/C=C/c2ccc3ccccc3n2)cc1OCC | . | . | . | -55%
Cc1ccc(CSCCNC(=O)c2ccc(Cl)c(S(=O)(=O)N3CCOCC3)c2)cc1 | 23µM* | 0 | 0% | -70%
COc1ccc(NC(=O)Cn2ccn(-c3ccc(F)c(F)c3)c(=O)c2=O)cc1Cl | . | . | 0% | .
O=C(NC(=S)Nc1cc(Cl)ccc1N1CCOCC1)c1ccccc1[N+](=O)[O-] | 16µM* | -4 | 5% | -45%
CC(=O)Nc1ccc(S(=O)(=O)NCCC(=O)N2CCN(C(c3ccccc3)c3ccccc3)CC2)cc1 | -26% | 1 | 1% | -35%
O=C(Nc1ccc(S(=O)(=O)N2CCCCC2)cc1)c1ccc(CN2CCOCC2)cc1 | 7.3µM* | -2 | -1% | -98%
COc1ccc(-n2nc(C(=O)NCC(=O)NCCc3ccc(OC)c(OC)c3)c3ccccc3c2=O)cc1Cl | 6.5µM* | 0 | 3% | -24%
Cc1ccccc1NC(=O)Cc1nc(COC(=O)c2ccc(Cl)c(S(N)(=O)=O)c2)cs1 | 5.2µM* | 1 | 0% | 2%
CCOC=C1SC(=S)N(c2ccccc2OC)C1=O | . | -2 | -1% | 9%
COc1cc(C(CC(=O)NCc2ccc(F)cc2)N2Cc3ccccc3C2=O)cc(OC)c1OC (centres undefined) | . | . | 0% | -16%
COCCn1c(SCC(=O)Nc2sccc2C(N)=O)nc2cc(Cl)ccc2c1=O | 23µM* | 0 | 3% | -44%
CCCCCCCCNc1ccc(/C=C/c2ccnc3ccccc23)cc1 | . | . | . | -2%
CC1CCc2sc(C(=O)NCc3ccc(F)cc3)cc2C1 (centres undefined) | ? | 0 | 0% | 41%
COc1ccc(Nc2ncnc3c2nc2n3CCCCC2)cc1 | . | . | 1% | 10µM*
CCCCCN=C(C)c1c(O)c2ccccc2oc1=O | ? | 0 | 9% | 11µM*
C=CCOc1ccc(CN(C)C(=O)CNC(=O)c2ccc(-c3ccccc3)cc2)cc1 | 23µM* | -1 | 2% | -58%
CCN(CC)Cc1c(NC(=O)c2ccccc2)sc(C)c1C | ? | 0 | 11µM* | 16%
CCCCOCCCNC(=O)C[C@@H]1C[C@@]2(C(=O)OC)CCCCC=C2N(Cc2cccc3ccccc23)C1=O | . | -1 | -1% | -32%
CC(C)Cn1cnc2c(SCc3ccccc3F)nc(N)nc21 | . | -1 | 6% | 5.6µM*
c1ccc(OCCOc2ncnc3sccc23)cc1 | ? | 0 | 9% | 7.1µM*
COc1ccc(N2CCc3c(C)nc4c(OC)cccc4c32)cc1 | ? | -3 | 1% | -13%
SMILES | ELG1 repair inh | IL2 activator | Nrf2 activator | BRCA1 expr up
Cc1cccc2cc(CN(CC3CCCO3)C(=S)Nc3ccccc3)c(=O)[nH]c12 (centres undefined) | 16µM* | 0 | 2% | -17%
CCCNC(=O)c1ccc(N2CCC3(CC2)CC(c2ccccc2)=NO3)c(NC(=O)c2ccc(Br)cc2)c1 | ? | -1 | 0% | 15%
CC(/C=N/NC(=O)c1cccnc1)=C\c1ccccc1 | ? | 1 | 3% | 3.2µM*
CCOC(=O)c1c(C)[nH]c(C(=O)COC(=O)C23CC4CC(CC(Cl)(C4)C2)C3)c1C | 12µM* | -2 | 1% | 3%
CCOC(=O)N1CCN(C(=O)c2ccc3c(=O)n(Cc4ccc(OC)cc4)c(=S)[nH]c3c2)CC1 | 13µM* | 0 | -1% | -22%
CN(c1ncnc2onc(-c3cccc(Cl)c3)c12)C1CCCCC1 | . | . | 0% | -31%

Screening data (PubChem)
